Results from PubChem BioAssay (NCI).
This is part of a sample that, as a whole, favours compounds with a hit. Of some 83,000 tested, about 20% had one in any assay.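 Plates (96-well) were seeded with cells, treated with compound at one concentration, and incubated for 48 hours before percent growth was determined.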 A number with no mark means an inactive call. Calls of active or inactive are those of the source. Rule for the calls: active = growth percent below 10; inactive = the rest.

System: HL-60(TB) leukemia
Assay: NCI-60 one-dose screen, 48 h (100 = growth as untreated, 0 = no growth, -100 = all killed)
Conditions: 10 µM unless noted

Row | Compound | growth
1 | CC12CC[C@@H]3[C@]4(C)COC(c5cn[nH]c5-c5cccc(Br)c5)O[C@@H]4CC[C@@]3(C)[C@@H]1CC(C1=CCOC1=O)O2 (stereo not given in full) | 13%
2 | COc1ccc(-c2cc(C(=O)N=Nc3c(O)[nH]c4ccc(Cl)cc34)c3ccccc3n2)cc1OC | 109%
3 | C#CCOc1ccc(/C=N/Nc2nc(-c3ccc(Cl)cc3)cs2)cc1OC | 20.1%
4 | COc1ccc(NC(=O)Cn2c(O)c(N=Nc3ccc(S(N)(=O)=O)cc3)c3ccccc32)cc1 | 96.9%
5 | COc1cc(/C=C/C(=O)c2ccc(S(=O)(=O)NCCNc3nc(N(C)C)nc(N4CCOCC4)n3)cc2)cc(OC)c1OC | -64.8% (active)
